According to ChEMBL document CHEMBL3988442, “University of Dundee, Small-Polar-MMV Screening Library” (2021):

Tested on: Trypanosoma cruzi
Experiment: Trypanosoma cruzi phosphomannomutase and mannose-1-phosphate guanylyltransferase assay
Assay type: functional
Set-up: scale not given: direction of the effect not stated beside the values
Settings: 10 µM

Compound | Percent Effect [%]
CC(C)NC(=O)Cn1cc(-c2ccccc2)cn1 | 2.15
Cc1nn(C)c(C)c1C1COCCN1C(=O)c1ccccc1 (stereo not given) | 6.74
O=C(N1CCCO1)[C@@]12CCO[C@@H]1CCN(C1CCCCC1)C2 | 0
CC(C(=O)NCc1ccc(N2CCNC(=O)C2)cc1)n1cncn1 (stereo not given) | 8.24
Cn1cc(CCNC(=O)NCc2nnc3n2CCC3)cn1 | -1.6
CO[C@H]1CN(Cc2cccc(C#N)c2)[C@@H]2COC[C@H]12 | 0.965
CC(NC(=O)c1nc(=O)[nH][nH]1)c1ccc(OCC2CC2)c(F)c1 (stereo not given) | 4.58
c1ccc(-c2noc(CN3CCC(c4ccn[nH]4)CC3)n2)cc1 | 3.09
Cc1csc(N2CCN(C(=O)CCn3cncn3)CC2)n1 | 0.472
Cc1cc(C2CCCN(C(=O)c3cnn(C)c3)C2)ccn1 (stereo not given) | 5.93
CCN(CC)CCNC(=O)c1cnc(C(C)(C)C)s1 | -3.64
CCC(=O)Nc1nnc(CCOc2cccc(OC)c2)s1 | -3.54
CCCn1[nH]cc/c1=N\C(=O)CN1CCCC1c1c(C)nn(C)c1C (stereo not given) | 7.45
O=C(c1ccnnc1)N1C[C@H](Oc2cccnc2)[C@H]2OCCC[C@H]21 | 0.781
COc1ccc(CN2CCC(O)CC2)c(OC)c1 | 1.93
CS(=O)(=O)Cc1cccc(C(=O)NCC2Cc3ccccc3O2)c1 (stereo not given) | -2.74
O=C(CCc1cccs1)N1CCCCC1Cn1cccn1 (stereo not given) | 5.19
CCOc1ccccc1OC1CCN(C(=O)c2ccc(=O)[nH]n2)CC1 | 3.76
CN(C)CCNC(=O)c1ccc(OC2CCN(S(C)(=O)=O)CC2)c(Cl)c1 | 8.5
N#Cc1ccc(C(=O)N2CCn3c(Cn4cccn4)cnc3C2)cc1 | -3.86
